Assay outcomes as filed in PubChem.
DUSP3 inh – DUSP3 (human) phosphatase inhibition; recombinant VHR phosphatase, pNPP absorbance; inhibition, % at 13.3 µM; 0.52% of 290,000 active; in the data active means inhibition above about 50%
Target sequence (P51452 whole entry, looked up): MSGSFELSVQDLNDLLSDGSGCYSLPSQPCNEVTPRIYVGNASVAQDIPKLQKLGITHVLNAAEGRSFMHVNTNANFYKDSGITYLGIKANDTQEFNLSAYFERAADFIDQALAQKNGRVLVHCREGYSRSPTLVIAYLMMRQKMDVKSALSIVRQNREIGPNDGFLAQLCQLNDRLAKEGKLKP
Vc quorum ag-1 – inducers of Vibrio cholerae quorum light production without autoinducers; V. cholerae BH1578 lux reporter, luminescence, 6 h; activation, % at 18.7 µM; AID 588436; 0.16% of 350,000 active; in the data active means activation mostly above about 9.7%, no sharp cut-off
SARS 3CLpro inh-1 – SARS-CoV 3CLpro protease inhibition | P0C6X7 | recombinant SARS-CoV 3CLpro, quenched FRET peptide cleavage | 0.14% of 290,000 active | inhibition, % at 6 µM; in the data active means inhibition above about 12%
BJeLR viability – BJeLR cell viability loss; BJeLR (HRASV12) viability, CellTiter-Glo ATP luminescence, 48 h; inhibition, % (no concentration beside the values); 0.17% of 300,000 active; AID 1554; in the data active means inhibition above about 50%
PfHsp40 rescue – compounds rescuing yeast from Plasmodium falciparum HSP40 toxicity; growth rescue, % at 12.5 µM; 0.68% of 340,000 active; S. cerevisiae expressing PfHsp40, growth rescue, ATP luminescence; in the data active means growth rescue above about 28%, passing the limit was not always enough;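 further: yeast W303a lacking pdr1 and pdr3 grown in galactose medium; growth measured after three days at 30 °C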
MazF activator – MazEF (E. coli) toxin RNase activation. P0AE70. FAM/BHQ RNA-DNA oligo cleavage fluorescence, 5 h. activation, % at 20 µM. 0.32% of 350,000 active. AID 504720; in the data active means activation above about 50%
Target sequence (P0AE70 whole entry, looked up): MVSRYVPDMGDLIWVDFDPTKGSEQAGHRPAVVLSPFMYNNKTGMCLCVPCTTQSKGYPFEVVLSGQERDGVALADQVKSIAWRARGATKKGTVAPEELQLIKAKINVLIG
SARS 3CLpro inh-2 – confirmation of SARS coronavirus 3C-like protease inhibitors; shares compounds with SARS 3CLpro inh-1; QFRET protease activity assay, 3CLpro; inhibition, % at 6 µM; 36% of 380 active; AID 1879; in the data active means inhibition above about 13%
Vc quorum ag-2 – induces V. cholerae light production without autoinducers. shares compounds with Vc quorum ag-1. V. cholerae BH1578 lux reporter, luminescence, 6 h. activation, % at 50 µM. 620 tested, under 10 active. AID 602243; call rule not given here
HeLa 24h tox – HeLa cell viability loss at 24 h. shares compounds with Vc quorum ag-1. CellTiter-Glo ATP luminescence. activity change, negative = cytotoxicity, % at 35 µM. 25 tested, under 10 active. AID 624140;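 active means signal drop with fitted half-maximal concentration at or below twice the highest valid dose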
An asterisk follows results filed as active. Sampled rows, rich in hits. Any-hit rate of the full collection: about 1.7%.

Cc1ccc(-n2c(Cc3cccn3C)nnc2SCC(=O)Nc2ccc3c(c2)OCO3)cc1 was read as DUSP3 inh 28, Vc quorum ag-1 0, SARS 3CLpro inh-1 14*, BJeLR viability 2, PfHsp40 rescue 0, MazF activator -8 and SARS 3CLpro inh-2 2.
For COC1CCCN(Cc2c(C(=O)N3CCc4ccccc4C3)nc3ccc(Cl)cn23)C1 (configuration not stated) the results were DUSP3 inh 28, Vc quorum ag-1 12, SARS 3CLpro inh-1 3, BJeLR viability -2, PfHsp40 rescue 2 and MazF activator 2.
Screening CC(=O)c1ccc[n+](CC(=O)NC(C)c2ccccc2)c1 (configuration not stated) returned Vc quorum ag-1 -1, SARS 3CLpro inh-1 1, BJeLR viability -17, PfHsp40 rescue 0 and MazF activator -1.
`C=CCn1c(NCc2ccccc2)nc2ccccc21` gave DUSP3 inh 31, Vc quorum ag-1 17*, SARS 3CLpro inh-1 1, BJeLR viability -21, PfHsp40 rescue 0, MazF activator -4 and Vc quorum ag-2 0.
`O=C(Cc1ccc(S(=O)(=O)N2CCOCC2)s1)N1CCN(c2cccc(C(F)(F)F)c2)CC1` gave DUSP3 inh 10, Vc quorum ag-1 inactive, SARS 3CLpro inh-1 0, BJeLR viability 2, PfHsp40 rescue 1 and MazF activator -3.
CCn1nnnc1NCc1cccn1C was read as DUSP3 inh 31, Vc quorum ag-1 0, SARS 3CLpro inh-1 -2, BJeLR viability -2, PfHsp40 rescue 0, MazF activator 2 and HeLa 24h tox -1.
Cc1ccc(C(=O)OCC(=O)NC2CCCC2)cc1 was read as DUSP3 inh -15, SARS 3CLpro inh-1 -4, BJeLR viability -9, PfHsp40 rescue 0, MazF activator 6, Vc quorum ag-2 inactive and HeLa 24h tox 11.
`Cc1noc(C)c1NC(=O)Nc1cccc2c1O[C@H](CN(C)S(=O)(=O)c1cccs1)[C@@H](C)CN([C@H](C)CO)C2=O` gave Vc quorum ag-1 12, PfHsp40 rescue -1, MazF activator 6 and Vc quorum ag-2 0.
Screening O=C(Nc1c2c(nn1-c1cccc(Cl)c1)CS(=O)(=O)C2)c1ccc2c(c1)OCO2 returned DUSP3 inh 30, Vc quorum ag-1 0, SARS 3CLpro inh-1 13*, BJeLR viability -2, PfHsp40 rescue 1, MazF activator 1 and SARS 3CLpro inh-2 1.
COc1c(Cl)cc(C(=O)NN)cc1Cl was read as DUSP3 inh 18, Vc quorum ag-1 -1, SARS 3CLpro inh-1 16*, BJeLR viability 0, PfHsp40 rescue -1, MazF activator 9 and SARS 3CLpro inh-2 17*.
CCOC(=O)c1c(C)[nH]c(C(=O)COC(=O)C2(C)CC2(Cl)Cl)c1C (configuration not stated) was read as DUSP3 inh 8, Vc quorum ag-1 12, SARS 3CLpro inh-1 -5, BJeLR viability 4, PfHsp40 rescue -1, MazF activator 0 and Vc quorum ag-2 0.
Screening Cc1noc(C)c1S(=O)(=O)Nc1ccc2c(c1)C(=O)N([C@H](C)CO)C[C@H](C)[C@@H](CN(C)Cc1ccc(C(=O)O)cc1)O2 returned Vc quorum ag-1 20, PfHsp40 rescue 22, MazF activator 3 and Vc quorum ag-2 0.
Cc1cc(Oc2ccc(C#N)cc2)nc(N2CCOCC2)n1 was read as DUSP3 inh -16, Vc quorum ag-1 25*, SARS 3CLpro inh-1 -3, BJeLR viability -7, PfHsp40 rescue -1, MazF activator -3 and Vc quorum ag-2 0.
`Cn1c(CO)nc2c3ccccc3ccc21` gave Vc quorum ag-1 0, BJeLR viability -2, PfHsp40 rescue -2 and MazF activator 1.
For O=C(O)c1[nH]c2ccccc2c1NS(=O)(=O)Cc1ccccc1 the results were DUSP3 inh -6, Vc quorum ag-1 7, SARS 3CLpro inh-1 5, BJeLR viability 15, PfHsp40 rescue 1, MazF activator 11 and Vc quorum ag-2 0.
For CC(=O)Nc1ccc(S(=O)(=O)NCCC(=O)OCC(=O)c2cc(C)ccc2C)cc1 the results were Vc quorum ag-1 14, PfHsp40 rescue -1, MazF activator -3 and Vc quorum ag-2 0.
`Cn1nc(-c2ccc(Cl)cc2)nc2c(=O)n(C)c(=O)nc1-2` gave DUSP3 inh 34, Vc quorum ag-1 inactive, SARS 3CLpro inh-1 18*, BJeLR viability 19 and SARS 3CLpro inh-2 48*.
Screening O=C(Nc1ccc(Cl)c(Cl)c1)Nc1ccccc1C(=O)O returned DUSP3 inh 1, Vc quorum ag-1 13, SARS 3CLpro inh-1 6, BJeLR viability 19, PfHsp40 rescue 2, MazF activator -10 and Vc quorum ag-2 0.
For O=C(NNC(=O)c1cccc2ccccc12)c1cccc(Cl)c1 the results were Vc quorum ag-1 inactive, PfHsp40 rescue 1 and MazF activator 3.
For CCCCc1cc(=O)oc2cc(C)cc(OCC(=O)N3CCC(C(=O)O)CC3)c12 the results were DUSP3 inh 5, Vc quorum ag-1 0, SARS 3CLpro inh-1 0, BJeLR viability -8, PfHsp40 rescue 0 and MazF activator 2.
For CCOC(=O)CC(=O)Nc1nnc(C(C)C)s1 the results were DUSP3 inh 4, Vc quorum ag-1 17*, SARS 3CLpro inh-1 0, BJeLR viability -2, PfHsp40 rescue 1, MazF activator 3 and Vc quorum ag-2 0.
`O=S(=O)(c1ccc(SCc2ccccc2F)nc1)N1CCCC1` gave Vc quorum ag-1 0, PfHsp40 rescue -1 and MazF activator 4.
Screening CCN1CCCC1CNC(=O)c1cc(OC)c(OC)c(OC)c1 (configuration not stated) returned DUSP3 inh 24, Vc quorum ag-1 3, SARS 3CLpro inh-1 0, BJeLR viability 1, PfHsp40 rescue 0, MazF activator 5 and Vc quorum ag-2 1.
`O=C(CNC(=O)c1ccncc1)Nc1ccc(F)c(F)c1` gave DUSP3 inh 0, Vc quorum ag-1 12, SARS 3CLpro inh-1 1, BJeLR viability 15, PfHsp40 rescue -1, MazF activator 4 and Vc quorum ag-2 0.
For COc1ccc(CNC(=O)CSc2nc3c(oc4ccccc43)c(=O)n2CC2CCCO2)cc1 (configuration not stated) the results were Vc quorum ag-1 14, BJeLR viability 21, PfHsp40 rescue 0, MazF activator 0 and Vc quorum ag-2 0.
`COC(=O)Cn1nc(-c2ccccc2)c2ccccc21` gave DUSP3 inh -5, Vc quorum ag-1 12, SARS 3CLpro inh-1 -3, BJeLR viability -4, PfHsp40 rescue 0, MazF activator 6 and Vc quorum ag-2 0.
Cc1nc(=O)c(-c2ccccc2)c(C)n1CCCCCC(=O)O was read as DUSP3 inh 8, Vc quorum ag-1 17*, SARS 3CLpro inh-1 3, BJeLR viability -10, PfHsp40 rescue 1, MazF activator 6 and Vc quorum ag-2 0.
